The source of these data is PubChem BioAssay (NCI).

Compounds without any hit were thinned out: in the full panel of roughly 83,000, 20% have a hit.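 Results are percent growth after 48 hours of single-concentration exposure. 100 means growth as in untreated cells, lower positive values show inhibition; negative values down to -100 show cell death.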 Unmarked numbers belong to inactive results. The source made the active and inactive calls. The calls were made as follows: active = growth percent below 10; inactive = the rest.

Test systems include T-47D breast; BT-549 breast; MDA-MB-435 melanoma; SW-620 colon; MCF7 breast; HCT-116 colon; HCC-2998 colon; KM12 colon.
What all share (test): NCI-60 one-dose screen, 48 h (100 = growth as untreated, 0 = no growth, -100 = all killed)
Conditions in all cases: 10 µM

In the case of `COc1ccc([C@H]2[C@H](C(=O)Nc3cccnc3)c3ccccc3C(=O)N2c2ccccc2)cc1`, the growth in the experiment with T-47D breast was 74%; with BT-549 breast, 90.5%; in the experiment on MDA-MB-435 melanoma, 99.1%; in the experiment with SW-620 colon it was 91.4%; in the experiment with MCF7 breast, 95.7%; in the experiment on HCT-116 colon, 49.4%. In addition, the growth with HCC-2998 colon was 100%; in the experiment on KM12 colon, 60.7%.
`O=C(CCc1nnc2sc(-c3cc(O)c(O)c(O)c3)nn12)c1nc2ccccc2[nH]1`: the growth in the experiment on T-47D breast was 83.9%; with BT-549 breast it was 107%; in the experiment with MDA-MB-435 melanoma, 98.9%; in the experiment with SW-620 colon, 116%; with MCF7 breast it was 85.8%; with HCT-116 colon, 85.7%. The growth with HCC-2998 colon is 111%; with KM12 colon it was 105%.
`C[C@]12CC[C@@H]3c4ccc(O)cc4CC[C@H]3[C@@H]1CC[C@@H]2NS(=O)(=O)c1ccc(C(F)(F)F)cc1`: the growth in the experiment on T-47D breast is 25%; in the experiment with BT-549 breast, 59%; in the experiment with MDA-MB-435 melanoma, 22.3%; in the experiment on SW-620 colon, 69.7%; in the experiment on MCF7 breast, 2.42% (active); in the experiment with HCT-116 colon, 18.5%. Besides, the growth with HCC-2998 colon was 60.4%; with KM12 colon, 47.5%.
Take `COc1cc(-c2csc(NC(=O)Nc3ccc(Cl)c(C(F)(F)F)c3)n2)cc(OC)c1OC`: the growth in the experiment with T-47D breast is -9.38% (active); in the experiment on BT-549 breast, -13% (active); with MDA-MB-435 melanoma it was -7.7% (active); in the experiment on SW-620 colon, 18.1%; in the experiment with MCF7 breast, -9.68% (active); in the experiment on HCT-116 colon it was -19.6% (active). In addition, the growth with HCC-2998 colon is 21.4%; in the experiment with KM12 colon it was 9.25% (active).
As for `Nc1ccc(-c2cccs2)cc1NC(=O)c1ccc(CCCC(=O)Nc2ccc(C3CC3N)cc2)cc1` (configuration not stated), the growth in the experiment with T-47D breast was 65.1%; with BT-549 breast, 96.5%; with MDA-MB-435 melanoma, 20.6%; with SW-620 colon it was 23.7%; in the experiment with MCF7 breast it was 18.8%; in the experiment on HCT-116 colon it was 3.29% (active). For the same compound, the growth in the experiment with HCC-2998 colon was 99.7%; in the experiment on KM12 colon, 69.3%.
Consider `Cc1c2cnccc2c(C)c2c1c1cc(O)ccc1n2C(C)C`, for which the growth in the experiment with T-47D breast was 3.1% (active); with BT-549 breast, -2.72% (active); with MDA-MB-435 melanoma it was 8.19% (active); with SW-620 colon, 2.58% (active); with MCF7 breast, -3.2% (active); with HCT-116 colon, -49.4% (active). In addition, the values for the growth with HCC-2998 colon and in the experiment on KM12 colon were 20.8% and 3.74% (active), respectively.
Take `c1cncc(-c2csc(-c3c[nH]c4ccccc34)n2)c1`: the growth in the experiment with T-47D breast is 64.1%; with BT-549 breast it was 89.2%; with MDA-MB-435 melanoma, 86.9%; with SW-620 colon it was 102%; in the experiment on MCF7 breast, 77.3%; in the experiment with HCT-116 colon, 82.6%. For the same compound, the growth with HCC-2998 colon was 107%; in the experiment with KM12 colon it was 81.8%.
Turning to `CCCCC1(O)CCCCC1`, the growth in the experiment on T-47D breast is 91.5%; in the experiment on BT-549 breast, 95.5%; in the experiment on MDA-MB-435 melanoma, 106%; with SW-620 colon, 102%; in the experiment with MCF7 breast it was 101%; in the experiment with HCT-116 colon, 102%. For the same compound, the figures for the growth in the experiment on HCC-2998 colon and with KM12 colon were 103% and 96.8%, respectively.
Regarding `COc1ccc2nc3cc(Cl)ccc3c(Nc3cc(CN4CCCC4)c(O)c(CN4CCCC4)c3)c2n1`, the growth with T-47D breast is 13.1%; with BT-549 breast it was -37% (active); in the experiment on MDA-MB-435 melanoma, -94% (active); with SW-620 colon, 7.17% (active); in the experiment on MCF7 breast, -11.9% (active); with HCT-116 colon it was 6.62% (active). In addition, the growth with HCC-2998 colon was -31.8% (active); with KM12 colon it was 11.8%.
Turning to `COc1cc2c(cc1NC(=O)C(Cl)Cl)-c1ccc(NC(=O)C(Cl)Cl)cc1C2`, the growth is 3.05% (active) in the experiment on T-47D breast; 69.3% with BT-549 breast; -57.7% (active) with MDA-MB-435 melanoma; -11.6% (active) with SW-620 colon; -3.08% (active) with MCF7 breast; -61% (active) in the experiment on HCT-116 colon. Besides, the growth is -98.5% (active) in the experiment with HCC-2998 colon and -65.5% (active) in the experiment on KM12 colon.
Take `O=C(CCCCNC(=O)c1nc(-c2ccccc2)n(-c2ccccc2)n1)NO`: the growth in the experiment with T-47D breast was 35%; in the experiment with BT-549 breast, 94.7%; in the experiment with MDA-MB-435 melanoma it was 79.2%; in the experiment with SW-620 colon, 64.4%; in the experiment with MCF7 breast, 67.6%; in the experiment on HCT-116 colon, 54.6%. In addition, the figures for the growth in the experiment with HCC-2998 colon and in the experiment on KM12 colon were 94.4% and 92.9%, respectively.
Regarding `CC(=O)[C@@]12O[C@](C)(c3ccccc3)O[C@@H]1CC1C3CCC4=CC(=O)CC[C@]4(C)C3CC[C@@]12C` (some centres not stated), the growth was 74.3% in the experiment with T-47D breast; 79.7% in the experiment on BT-549 breast; 77.8% in the experiment with MDA-MB-435 melanoma; 83.3% with SW-620 colon; 59% with MCF7 breast; 48.2% in the experiment with HCT-116 colon. In addition, the growth with HCC-2998 colon is 79.3%; in the experiment with KM12 colon, 70.8%.
On to `O=C1/C=C/[C@@H](O)[C@@H]2C[C@@H](O)C[C@H]2/C=C/CCC[C@H](C(F)(F)F)O1`, for which the growth is -57.2% (active) in the experiment with T-47D breast; 15.8% in the experiment on BT-549 breast; 6.68% (active) with MDA-MB-435 melanoma; -23.1% (active) in the experiment on SW-620 colon; -64.2% (active) in the experiment on MCF7 breast; -30.4% (active) in the experiment with HCT-116 colon. In addition, the growth was -36.5% (active) in the experiment with HCC-2998 colon and 30% with KM12 colon.
For `C[C@@H](O)[C@H]1C(=O)N2C(C(=O)O)=C(SCCN=CN)C[C@H]12`, the growth in the experiment on T-47D breast was -6.42% (active); with BT-549 breast it was 18.9%; with MDA-MB-435 melanoma it was -9.18% (active); in the experiment with SW-620 colon it was -0.331% (active); in the experiment on MCF7 breast, -6.51% (active); with HCT-116 colon, -24.8% (active). Further, the growth in the experiment with HCC-2998 colon was 0.878% (active); with KM12 colon, 9.33% (active).
